This is an account of results in PubChem BioAssay (Tox21).

Results filed as inconclusive are left out. A number with no mark means an inactive call. Activity calls are given as the source filed them. The call rests on the fitted dose curve; in most records, active means well fitted activation curve with a large enough effect in the signal ratio in the repeat runs (not every such curve was filed as active); inconclusive means weak or mixed curves; inactive means flat fitted curve, though single readings scatter; the % refers to the signal ratio.
On the % scale 0 is the no-effect control and ±100 the full control effect.

The experiment can be described thus: qHTS assay to identify small molecule agonists of the hypoxia (HIF-1) signaling pathway (AID 1224846). The settings on record: HRE-bla ME-180 cells, beta-lactamase ratio, 17 h; series mostly up to 76.8 µM. The text has this: U.S. Tox21 Program National Center for Advancing Translational Sciences [NCATS] NIH Chemical Genomics Center [NCGC] U.S. Environmental Protection Agency [EPA] National Institutes of Environmental Health Sciences [NIEHS] National Toxicology Program [NTP] U.S. Food and Drug Administration [FDA] Tox21 Assay Overview: Hypoxia-inducible factor-1 (HIF-1) is the major hypoxia-regulated transcription factor that controls cellular responses to low oxygen concentration. HIF-1 is composed of two subunits: hypoxia responsive HIF-1-alpha and constitutively expressed HIF-1-beta, which is also known as aryl hydrocarbon receptor nuclear translocator. During hypoxic conditions, HIF-1-alpha heterodimerizes with HIF-1-beta and translocates into the nucleus where the HIF-1 complex binds to the hypoxia-response element (HRE) and activates expression of target genes such as VEGF (vascular endothelial growth factor). The HIF-1 pathway is essential to normal growth and development, and is involved in the pathophysiology of cancer, inflammation, and ischemia. Using a beta-lactamase reporter-gene under control of the hypoxia response element, a cell-based assay [CellSensor(TM) HRE-bla ME-180 from Life Technologies, Carlsbad, CA] was used to measure hypoxia-induced signaling. Tox21 10K library compounds were measured for their ability to induce the reporter gene activity.
Tox21 Assay Protocol Summary: HRE-bla ME-180 cells were dispensed at 2,000 cells per well in 6 uL of assay medium containing 0.5% dialyzed FBS into black wall/clear-bottom 1536-well plates using a Multidrop Combi (Thermo Scientific, Waltham, MA) dispenser. After the assay plates were incubated at 37C and 5% CO2 for 5 hrs, 23 nL of compounds dissolved in DMSO, positive controls or DMSO only was transferred to each well of the assay plate using a Pintool station (Kalypsys, San Diego, CA). The assay plates were incubated at 37C and 5% CO2 for 17 hrs. One uL of LiveBLAzerTM B/G FRET substrate (CCF4-AM) (Life Technologies) was added to each well using a Flying Reagent Dispenser (Aurora Discovery, San Diego, CA).
With `c1cc[c]([Bi]([c]2ccccc2)[c]2ccccc2)cc1`, the result was inactive.
Consider `Cn1c(=O)c2c(ncn2CC(=O)O)n(C)c1=O`, for which the result was inactive.
Turning to `O=S1OCCO1`, the outcome was inactive.
`CC(COc1ccc(C(C)(C)C)cc1)OS(=O)OCCCl` (stereo not given): the result was inactive.
The same measure, in the same setting: to `O=C(NCCCN1CCOCC1)c1ccc(Cl)cc1` belongs “inactive”.
With `CCCCCCCC/C=C\CCCCCCCC(=O)OC(CO)CO`, the result was inactive.
With `CN1CCN(c2c(F)cc3c(=O)c(C(=O)O)cn4c3c2OCN4C)CC1`, the activation is -0.337% [at 15.8 µM].
Consider `COc1ccc(C(=O)c2cccc(O)c2)c(OC)c1`, for which the result was inactive.
The same measure, in the same setting: in the case of `CCCCCCCCSCCO` it was “inactive”; in that of `CC(=O)Nc1ccccc1C`, “inactive”; in that of `CC1(C)O[C@@H]2C[C@H]3[C@@H]4CCC5=CC(=O)C=C[C@]5(C)[C@H]4[C@@H](O)C[C@]3(C)[C@]2(C(=O)CO)O1`, “inactive”.
Regarding `CCCCCCCC/C=C\CCCCCCCC(=O)OC`, the outcome was inactive.
Consider `COc1ccc([C@@H]2Sc3ccccc3NC(=O)[C@@H]2O)cc1`, for which the result was inactive.
On the same count and under the same terms, in the case of `CCC(C)=O` it was “inactive”; in that of `CC1CC(=O)NN=C1c1ccc(NCC(C)(C)NCC(O)COc2cc(Cl)ccc2C#N)cc1` (stereo not given), “inactive”; in that of `CCCOC(=O)c1ccc(N)cc1`, “inactive”.
With `C/C=C(\C)C(=O)OCCC(C)CCC=C(C)C` (stereo not given), the outcome was inactive.
With `c1ccc(COCc2ccccc2)cc1`, the result was inactive.
As to `CCC(C)(C)C1CCC(O)CC1` (stereo not given), the outcome was inactive.
Take `C=CC(C)=CCC=C(C)C`: the outcome was inactive.
The same measure, in the same setting: to `CCc1nn(CCCN2CCN(c3cccc(Cl)c3)CC2)c(=O)n1CCOc1ccccc1` belongs “inactive”; to `COCCOC`, “inactive”; to `CC#N`, “inactive”.
For `CCCCC1C(=O)N(c2ccccc2)N(c2ccc(O)cc2)C1=O` (stereo not given), the outcome was inactive.
As to `CC(=O)OCC(=O)[C@H]1CC[C@H]2[C@@H]3CCC4=CC(=O)CC[C@]4(C)[C@H]3CC[C@]12C`, the result was inactive.
On the same count and under the same terms, in the case of `CN1Cc2cc(C(=O)N3CCC(C4CCNCC4)CC3)ccc2N[C@@H](CC(=O)O)C1=O` it was “inactive”; in that of `O=C1OCCN1/N=C/c1ccc([N+](=O)[O-])o1`, “inactive”; in that of `CCOC(=O)[C@@H](C)Oc1ccc(Oc2nc3ccc(Cl)cc3o2)cc1`, “inactive”.
Consider `COc1ccccc1N=Nc1c(S(=O)(=O)O)cc2cc(S(=O)(=O)O)cc(NC(C)=O)c2c1O`, for which the outcome was inactive.
Take `O=C(CCC1CCN(Cc2ccccc2)CC1)c1ccc2c(c1)NCCCC2`: the outcome was inactive.
Take `CN(C)CCOC1=Cc2ccccc2Sc2ccc(Cl)cc21`: the outcome was inactive.
Turning to `Brc1cc(-c2ccc(Br)c(Br)c2Br)cc(Br)c1Br`, the result was inactive.
As for `CCC(C)(O)CCC=C(C)C` (stereo not given), the outcome was inactive.
Turning to `CN1C(=O)CC(C)(c2ccccc2)C1=O` (stereo not given), the outcome was inactive.
`CC(C)CCCCCOC(=O)CCCCC(=O)OCCCCCC(C)C`: the result was inactive.
Turning to `Oc1cc(O)c(Cl)cc1Cl`, the outcome was inactive.
Consider `CNC(=O)N(c1ccccc1)c1ccccc1`, for which the outcome was inactive.
Same read-out and setting: in the case of `CSc1ccc(Oc2ccc(S(N)(=O)=O)cc2CN(C)C)cc1C` it was “inactive”.
As for `COCc1c(C(C)C)nc(C(C)C)c(/C=C/[C@@H](O)C[C@@H](O)CC(=O)O)c1-c1ccc(F)cc1`, the result was inactive.
Consider `Nc1ccc(S(=O)(=O)O)cc1`, for which the result was inactive.
